Pf growth 48h: inhibits P. falciparum growth in the first generation, 48 h | P. falciparum luciferase growth in erythrocytes, 48 h | Potency, µM (top dose mostly 28.7 µM), inactives show top-dose activity change, negative = inhibition, usual class: inhibitors | hit rate 5.9% among 310,000 | AID 504832; further: potency means the concentration at half of the fitted maximal effect; on the % scale 0 is the no-effect control and ±100 the full control effect
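In quantitative HTS format, infected erythrocytes bearing luciferase-reporter parasites were treated for a single generation at 37 C. Luminescence after adding detection reagent served as the growth measure.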
SARS PLP yeast: blocks SARS-CoV papain-like protease in a yeast assay; Potency, µM (highest dose often 32.9 µM), without a hit: at the highest dose activity, positive = growth rescue, actives largely listed as activators; AID 485353; S. cerevisiae expressing SARS-CoV PLpro, growth rescue; hit rate 0.19% among 330,000; calls by dose curve; further: potency means the concentration at half of the fitted maximal effect; 0% is about no effect; nearly all actives have a fitted effect of over 55% in size
Pf growth 96h: inhibits malaria parasite growth, 96 h; P. falciparum luciferase reporter growth, 96 h; Potency, µM (top dose mostly 28.7 µM), for the others: at the highest dose activity change, negative = inhibition, hits mostly inhibitors; hit rate 6.9% among 320,000; further: potency means the concentration at half of the fitted maximal effect; on the % scale 0 is the no-effect control and ±100 the full control effect
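Infected RBCs, 2% Hct / 0.05% parasitemia final; luciferase-reporter P. falciparum; cpd 96 h, 37 C, 5% CO2; luciferase detection reagent; luminescence.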
AMA1 RON2 block: AMA1-RON2 (P. falciparum) interaction inhibition; Potency, µM (series often up to 58.2 µM), for inactives: at the top dose activity change, negative = inhibition, actives largely listed as inhibitors; hit rate 0.2% among 360,000; AlphaScreen AMA1-biotinylated RON2 peptide binding;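 further: potency means the concentration at half of the fitted maximal effect; 0% = vehicle wells and -100% = peptide control; nearly all actives have a fitted effect of over 45% in size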
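AMA1 (3D7) with his tag at 25 nM final met compounds first, then biotinylated RON2 peptide at 25 nM; detection used donor plus acceptor beads, 10 µg/mL apiece, read by AlphaScreen after 30 min at room temperature.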
Shiga toxin inh: Shiga toxin inhibition. hit rate 9.2% among 290,000. inhibition, % at 38.7 µM. Vero cells, Shiga toxin protein synthesis inhibition reporter; in the data active means inhibition mostly above about 28%, no sharp cut-off; inactive means mostly below about 43%; further: 0% is about no effect
CHX counter: counter-screen hit for Shiga toxin inhibitors, cycloheximide. hit rate 12% among 300,000. max response, %. AID 2314. cell reporter, cycloheximide protein synthesis inhibition counterscreen; in the data active means max response mostly above about 13%, no sharp cut-off; inactive means mostly below about 14%; further: read at 38.3 µM for the half of the compounds with a filed dose; 0% is about no effect
Numbers without * were called inactive; [ ] = another dose, or the depositor's remark. Hits are enriched below; roughly 19% of the tested compounds scored in any of these assays. Unless noted, the call rests on the fitted dose curve; in most records, active means well fitted curve in the direction sought with a large enough effect; inconclusive means small, poorly fitted or top-dose-only effect, or another doubt; inactive means no such curve, though single readings can be large; an effect the other way counts as inactive or inconclusive.

Cc1ccc(S(=O)(=O)N2CCN(C(=O)CC(C)n3cncn3)CC2)cc1C (stereo unspecified) was read as Pf growth 48h 10%, SARS PLP yeast 4%, Pf growth 96h 10%, AMA1 RON2 block 1%, Shiga toxin inh -10 and CHX counter -4.
`Cc1ccccc1Cn1cc(NC(=O)c2cc(C3CC3)on2)cn1` gave Pf growth 48h inconclusive, SARS PLP yeast -1%, Pf growth 96h -9%, AMA1 RON2 block 3%, Shiga toxin inh 73* and CHX counter 44*.
For COC(=O)C1=C(N)Oc2cc(C)n(CCc3ccccc3)c(=O)c2C1c1cccnc1 (stereo unspecified) the results were Pf growth 48h 10µM*, SARS PLP yeast 0%, Pf growth 96h inconclusive, AMA1 RON2 block -15%, Shiga toxin inh -21 and CHX counter -8.
Fc1ccc2nncc(SCc3ccccc3Cl)c2c1 was read as AMA1 RON2 block 0%.
For O=C(NC(c1cccnc1)c1ccc2c(c1)OCO2)C1CCN(CCOc2ccc(Cl)cc2Cl)CC1 (stereo unspecified) the results were AMA1 RON2 block -14%.
NS(=O)(=O)c1ccc(-n2nncc2-c2ccco2)cc1 was read as Pf growth 48h 10%, SARS PLP yeast 1%, Pf growth 96h 29%, AMA1 RON2 block 0%, Shiga toxin inh -4 and CHX counter -4.
Screening COc1ccc(-c2cc(-c3ccc(OC)cc3)[nH]n2)cc1 returned SARS PLP yeast -10%, Pf growth 96h -15%, AMA1 RON2 block -4%, Shiga toxin inh 40 and CHX counter 35*.
For CN(C(=O)c1ccc(NC(=O)Cc2cccc(NC(=O)C3CCCN(C(=O)CCc4ccccc4)C3)c2)cc1)C1CCCC1 (stereo unspecified) the results were Pf growth 48h 0.12µM*, SARS PLP yeast -2%, Pf growth 96h inconclusive and AMA1 RON2 block -2%.
Screening CC(=O)c1ccc(OCCCC(=O)NCCc2ccc(C(F)(F)F)cc2)cc1 returned Pf growth 48h -32%, SARS PLP yeast 18%, Pf growth 96h -25%, AMA1 RON2 block 2%, Shiga toxin inh -8 and CHX counter 1.
`CC1(C)O[C@@H]2C[C@H]3[C@@H]4CCC5=CC(=O)C=C[C@]5(C)[C@@]4(F)[C@@H](O)C[C@]3(C)[C@]2(C(=O)CO)O1` gave Pf growth 48h inconclusive, SARS PLP yeast -3%, Pf growth 96h inconclusive, AMA1 RON2 block -7%, Shiga toxin inh 9 and CHX counter 5.
Screening O=C(CN(c1cc(Cl)ccc1Cl)S(=O)(=O)c1ccccc1)N1CCOCC1 returned Pf growth 48h -20%, SARS PLP yeast -1%, Pf growth 96h -13%, AMA1 RON2 block -5%, Shiga toxin inh -32 and CHX counter -3.
For CCNc1nc(NCC)nc(C(=O)NN)n1 the results were Pf growth 48h -15%, SARS PLP yeast -2%, Pf growth 96h 9%, AMA1 RON2 block inconclusive, Shiga toxin inh -7 and CHX counter -2.
O=C(Nc1ccc(Cl)cc1)NN1CC(=O)N(c2cccc(C(F)(F)F)c2)CC1=O was read as Pf growth 48h -12%, SARS PLP yeast 1%, Pf growth 96h 11%, AMA1 RON2 block -1%, Shiga toxin inh 19 and CHX counter -5.
Screening Cc1csc(NC(=O)c2ccccc2C(=O)O)n1 returned Pf growth 48h 23%, SARS PLP yeast -1%, AMA1 RON2 block -4%, Shiga toxin inh -4 and CHX counter -3.
`Cn1c(-c2cccc([N+](=O)[O-])c2)cnc1NCc1cccc(F)c1` gave Pf growth 48h 45%, SARS PLP yeast -1%, Pf growth 96h 4.7µM*, AMA1 RON2 block inconclusive, Shiga toxin inh -2 and CHX counter -4.
For Cc1nc2ccccc2c(=O)n1/N=C/c1ccc(O)cc1O the results were Pf growth 48h -5%, SARS PLP yeast 2%, Pf growth 96h 341%, AMA1 RON2 block 34%, Shiga toxin inh 16 and CHX counter -2.
NC(=O)c1ccc(N=Nc2c(O)[nH]c(=O)[nH]c2=O)cc1 was read as Pf growth 48h 2%, SARS PLP yeast 13%, Pf growth 96h 77%, Shiga toxin inh 2 and CHX counter -1.
Screening Cc1c(-c2cccc(Cl)c2)nc2ccccc2c1C(=O)OCC(=O)Nc1ccc2c(c1)OCO2 returned Pf growth 48h inconclusive, SARS PLP yeast 0%, Pf growth 96h 2.1µM*, AMA1 RON2 block -23%, Shiga toxin inh 1 and CHX counter -6.
`O=C(N/N=C1/CCc2ccccc21)C1CC1` gave Pf growth 48h 26%, SARS PLP yeast -3%, Pf growth 96h 55%, AMA1 RON2 block 5%, Shiga toxin inh 92* and CHX counter 33*.
COC(=O)c1ccc(NC(C)C(=O)OC)c([N+](=O)[O-])c1 (stereo unspecified) was read as Pf growth 48h -1%, SARS PLP yeast 4%, Pf growth 96h inconclusive, AMA1 RON2 block 16%, Shiga toxin inh -4 and CHX counter -1.
For C=CCn1c(SCC(=O)N(C)C)nc2sc3c(c2c1=O)CCC3 the results were Pf growth 48h -7%, SARS PLP yeast 3%, Pf growth 96h -14%, AMA1 RON2 block 6%, Shiga toxin inh -22 and CHX counter -3.
`Cc1cc(C)n(CC(=O)NNC(=O)COc2ccc(Br)cc2F)n1` gave SARS PLP yeast -3% and AMA1 RON2 block 117%[11.6 µM].
`CC(C)C(=O)Nc1nc(-c2ccc(S(=O)(=O)N3CCOCC3)cc2)cs1` gave Pf growth 48h 0%, SARS PLP yeast 6%, Pf growth 96h -27%, AMA1 RON2 block -21%, Shiga toxin inh -34 and CHX counter 6.
For Cc1cc(-n2c(C)cc(C(=O)CN3C(=O)NC4(CCCCC4C)C3=O)c2C)no1 (stereo unspecified) the results were Pf growth 48h 2.3µM*, SARS PLP yeast -1%, Pf growth 96h -6%, AMA1 RON2 block -1%, Shiga toxin inh 9 and CHX counter -1.
`Cc1cc(C)cc(C(=O)Nc2ccc(N3CCN(S(C)(=O)=O)CC3)cc2)c1` gave Pf growth 48h 26%, SARS PLP yeast 0%, Pf growth 96h 235%, AMA1 RON2 block -8%, Shiga toxin inh 13 and CHX counter -3.
`CCCC(C)NC(=O)c1sc2nc3n(c(=O)c2c1C)CCC3` (stereo unspecified) gave Pf growth 48h 52%, SARS PLP yeast 0%, Pf growth 96h 59%[5.75 µM], AMA1 RON2 block 2%, Shiga toxin inh 29 and CHX counter 17*.
For Cc1ccc(OCC(=O)NNC(=O)c2cc3ccccc3o2)cc1 the results were Pf growth 48h -12%, SARS PLP yeast 5%, Pf growth 96h inconclusive, AMA1 RON2 block -7%, Shiga toxin inh 13 and CHX counter 10.
